The campaign covered roughly 39,000 compounds. About 3,300 (8.5%) were called active. For the sample, actives were picked, then their nearest neighbours and some compounds at random.
These molecules were tested on HepG2 (assay: cytotoxicity call (relative viability < 0.9)). Settings: 10 µM.

Structure (SMILES)	cytotoxicity call
C[C@H]1CN([C@@H](C)CO)C(=O)Cc2cc(NC(=O)Cc3cn(C)c4ccccc34)ccc2O[C@H]1CN(C)S(=O)(=O)c1cn(C)cn1	inactive
Nn1c(-c2ccncc2)n[nH]c1=S	inactive
C[C@H](CO)N1C[C@H](C)[C@@H](CN(C)Cc2ccc(F)cc2)Oc2cc(C#CC3CC3)ccc2S1(=O)=O	inactive
CC(C)NCC(O)COc1cccc2ccccc12.Cl (stereo not drawn)	active
Cc1noc(C)c1NC(=O)Nc1ccc2c(c1)C(=O)N([C@@H](C)CO)C[C@@H](C)[C@H](CN(C)Cc1ccc(Cl)c(Cl)c1)OCCCC[C@H](C)O2	inactive
C[C@@H]1CN([C@H](C)CO)C(=O)c2cccc(NC(=O)Nc3ccc(C(F)(F)F)cc3)c2O[C@H]1CN(C)Cc1ccccc1	inactive
C[C@@H]1CCCCO[C@H](CN(C)C(=O)NC2CCCCC2)[C@@H](C)CN([C@@H](C)CO)C(=O)c2cc(NS(=O)(=O)c3ccccc3)ccc2O1	inactive
C[C@@H]1CN([C@H](C)CO)C(=O)c2cc(NC(=O)c3ccccc3)ccc2O[C@@H](C)CCCCO[C@H]1CN(C)C(=O)CCC(F)(F)F	inactive
Cc1noc(C)c1S(=O)(=O)Nc1ccc2c(c1)C(=O)N([C@H](C)CO)C[C@H](C)[C@@H](CN(C)S(=O)(=O)c1ccc(Cl)cc1)O2	inactive
C[C@@H]1CN([C@H](C)CO)C(=O)c2cc(C#Cc3cccc(F)c3)cnc2O[C@@H]1CN(C)CC1CCOCC1	inactive
C[C@H](O)C#Cc1ccc2c(c1)O[C@@H](CN(C)C(=O)c1ccncc1)[C@@H](C)CN([C@@H](C)CO)S2(=O)=O	inactive
COc1cc(/C=C/C(=O)C2=C(NCCc3ccccc3)S[C@H](c3ccc(O)c(OC)c3)CC2=O)ccc1O	inactive
C[C@@H]1CCCCO[C@@H](CN(C)C(=O)Nc2cccc3ccccc23)[C@H](C)CN([C@@H](C)CO)C(=O)c2cc(NS(=O)(=O)c3ccc(Cl)cc3)ccc2O1	inactive
CC=Cc1ccc2n(c1=O)C[C@@H]1[C@@H](CO)[C@H](C(=O)NCCc3cn(C)cn3)N(C(=O)CC)[C@H]21	inactive
CCCNC(=O)N(C)C[C@H]1Oc2cc(C#Cc3cccc(F)c3)ccc2S(=O)(=O)N([C@H](C)CO)C[C@H]1C	inactive
CC(C)NC(=O)N(C)C[C@@H]1OCCCC[C@@H](C)Oc2ccc(NC(=O)Nc3ccccc3)cc2C(=O)N([C@@H](C)CO)C[C@@H]1C	inactive
C[C@H](CO)N1C[C@H](C)[C@H](CN(C)Cc2ccc(Oc3ccccc3)cc2)Oc2ccc(NC(=O)Nc3cccc4ccccc34)cc2CC1=O	inactive
Cc1ccc(S(=O)(=O)N[C@@H](Cc2ccccc2)C(=O)NCCCn2cc(-c3ccc(C(=O)NO)s3)nn2)cc1	inactive
O=C1N[C@H](Cc2c[nH]c3ccccc23)COC(=O)[C@@H](Cc2ccc(F)cc2)CCC=CC[C@H]1CC(=O)N(CCO)Cc1ccccc1	active
COc1ccc(S(=O)(=O)N(C)C[C@@H]2Oc3ccc(NC(=O)Nc4cccc(C(F)(F)F)c4)cc3CC(=O)N([C@@H](C)CO)C[C@@H]2C)cc1Cl	active
C[C@H]1CN([C@@H](C)CO)C(=O)c2cccc(NC(=O)c3ccncc3)c2O[C@@H]1CN(C)S(=O)(=O)c1ccc(F)cc1	inactive

Structure (SMILES)	cytotoxicity call
C[C@H](CO)N1C[C@H](C)[C@@H](CN(C)C(=O)Nc2ccc3c(c2)OCO3)OCc2ccccc2-c2c(n(C)c3ccccc23)C1=O	inactive
O=C(C[C@@H]1C[C@@H]2c3cc(NC(=O)NC4CCCC4)ccc3O[C@@H]2[C@@H](CO)O1)NCc1ccc(-c2ccccc2)cc1	inactive
COc1ccc([Si](C)(C)[C@@H]2[C@@H](CCn3cc([C@H](O)c4ccccc4)nn3)O[C@]3(C(=O)N(c4ccccc4)c4ccccc43)[C@H]2C)cc1	inactive
CCCCCCCCCCCCCCCC(=O)OC[C@H](NC(=O)C(Cl)Cl)[C@H](O)c1ccc([N+](=O)[O-])cc1	inactive
COc1cccc(OC)c1C(=O)O[C@H]1[C@@H]2OC(=O)[C@@H](Cc3ccc4ccccc4c3)C/C=C/C[C@H](Cc3ccc4ccccc4c3)C(=O)O[C@H]2[C@@H](OC)O[C@@H]1CO	inactive
O=S(=O)(c1cccc(OC(F)F)c1)N1[C@@H]2CC[C@@H](C2)[C@H]1c1nc2cccc(OCc3ccccc3)c2[nH]1	inactive
C[C@H]1CC/C=C\[C@H]2O[C@@]34C=CCN(Cn5nnc6ccccc65)C(=O)[C@H]3N(CCCCCCO)C(=O)[C@@H]4[C@@H]2C(=O)O1	inactive
O=C(C[C@H]1CC[C@@H](NC(=O)c2cnccn2)[C@@H](CO)O1)NCc1ccccc1F	inactive
COc1ccc(NC(=O)N(C)C[C@H]2Oc3ccc(NC(=O)Cn4cnnn4)cc3CC(=O)N([C@H](C)CO)C[C@H]2C)cc1	inactive
Cc1ccc(CSc2ncc(C(F)(F)F)cc2Cl)cc1	inactive
CC(C)NC(=O)N(C)C[C@@H]1Oc2ccc(NC(=O)NC3CCCCC3)cc2C(=O)N([C@H](C)CO)C[C@H]1C	inactive
COc1cc2c(NC3CCN(C)CC3)nc(N3CCCN(C)CC3)nc2cc1OCCOCCN(C)C	inactive
C[C@@H]1CCCCO[C@@H](CN(C)C(=O)NC2CCCCC2)[C@@H](C)CN([C@H](C)CO)C(=O)c2cc(NC(=O)c3ccccc3)ccc2O1	inactive
Cc1ccc(S(=O)(=O)Nc2ccc3c(c2)C(=O)N([C@H](C)CO)C[C@H](C)[C@H](CN(C)C(=O)CCC(F)(F)F)OCCCC[C@H](C)O3)cc1	inactive
CC(C)=CCC/C(C)=C/CC1=C(C)C(=O)c2ccccc2C1=O	inactive
CCNC(=S)N1CCCC[C@@H]1CO	inactive
C[C@H](CO)N1C[C@H](C)[C@H](CN(C)C(=O)Nc2cccc3ccccc23)Oc2ccc(NC(=O)Nc3ccccc3)cc2CC1=O	inactive
CO[C@@H]1CN(C)C(=O)c2ccc(NC(=O)C3CC3)cc2OC[C@@H](C)N(C(=O)C2CCOCC2)C[C@@H]1C	inactive
Cc1cn([C@@H]2C[C@H](O)[C@@H](CO)O2)c(=O)[nH]c1=O	inactive
C[C@H]1CCCCO[C@H](CN(C)CC2CCCCC2)[C@@H](C)CN([C@@H](C)CO)C(=O)c2cc(NC(=O)NC3CCCCC3)ccc2O1	active
COc1ccc(NC(=O)Nc2ccc3c(c2)[C@@H]2C[C@H](CC(=O)N4CCN(C)CC4)O[C@H](CO)[C@@H]2O3)cc1	inactive

Structure (SMILES)	cytotoxicity call
CC(C)NC(=O)Nc1ccc2c(c1)C(=O)N([C@H](C)CO)C[C@H](C)[C@H](CN(C)Cc1ccc(C(F)(F)F)cc1)OCCCC[C@H](C)O2	inactive
O=C(/C=C/c1ccccc1)C1CC1	inactive
O=C1C=CC(=O)N1c1ccc(O)cc1	active
C[C@@H]1CN([C@@H](C)CO)C(=O)c2cccc(NS(=O)(=O)c3ccc(Cl)cc3)c2O[C@@H]1CN(C)Cc1ccc(C(=O)Nc2ccccc2N)cc1	active
COc1ccccc1C#Cc1ccc2c(c1)O[C@H](CN(C)Cc1ccncc1)[C@H](C)CN([C@H](C)CO)S2(=O)=O	active
CC(=N)NCCCC[C@@H](N)C(=O)O	inactive
COc1ccc(S(=O)(=O)N(C)C[C@@H]2Oc3cc(-c4ccccc4OC)ccc3S(=O)(=O)N([C@@H](C)CO)C[C@H]2C)cc1	inactive
C[C@@H]1CN([C@@H](C)CO)C(=O)c2cc(NS(=O)(=O)c3cn(C)cn3)ccc2O[C@@H](C)CCCCO[C@H]1CN(C)C(=O)c1ccncc1	inactive
C[C@@H]1CN([C@H](C)CO)C(=O)c2cc(C#CC3(O)CCCC3)cnc2O[C@H]1CN(C)S(=O)(=O)c1ccccc1	inactive
C[C@@H]1CN([C@@H](C)CO)C(=O)c2cccc(NC(=O)Nc3ccccc3)c2O[C@@H]1CN(C)Cc1ccc(Oc2ccccc2)cc1	active
CC(=O)N1[C@@H](CO)[C@H](c2ccccc2)C12CN(C(=O)CN1CCOCC1)C2	inactive
C[C@@H]1CCCCO[C@H](CN(C)Cc2ccc(Cl)c(Cl)c2)[C@@H](C)CN([C@H](C)CO)C(=O)c2cc(NC(=O)C3CCCCC3)ccc2O1	inactive
Cc1noc(C)c1S(=O)(=O)N(C)C[C@H]1Oc2ccc(NC(=O)C3CC3)cc2CC(=O)N([C@H](C)CO)C[C@@H]1C	inactive
C[C@@H]1CN([C@@H](C)CO)C(=O)c2cc(NS(=O)(=O)c3cccs3)ccc2O[C@@H](C)CCCCO[C@H]1CN(C)C(=O)Nc1ccc(F)cc1	inactive
O=C(C[C@H]1CC[C@H]2[C@@H](COC[C@@H](O)CN2S(=O)(=O)c2cccc(Cl)c2)O1)NCc1ccc2c(c1)OCO2	inactive
CN1CCC[C@H](C(=O)O)C1	inactive
COCC#Cc1ccc([C@@H]2[C@H]3CN(C(=O)c4ccncc4)CC(=O)N3[C@H]2CO)cc1	inactive
Cc1ccc(S(=O)(=O)N(C)C[C@H]2OCCCC[C@H](C)Oc3ccc(NS(=O)(=O)c4ccc(F)cc4)cc3C(=O)N([C@@H](C)CO)C[C@@H]2C)cc1	inactive
COCOc1ccc2cc(Br)ccc2c1-c1c(OCOC)ccc2cc(Br)ccc12	active
C[C@@H]1CN([C@H](C)CO)C(=O)Cc2cc(NC(=O)Nc3ccc(F)cc3)ccc2O[C@H]1CN(C)Cc1ccc(C(=O)Nc2ccccc2N)cc1	inactive
COc1ccccc1OCCNCC(O)COc1cccc2[nH]c3ccccc3c12.O=P(O)(O)O (stereo not drawn)	active

— the antibiotic and cytotoxicity screens of Wong et al. (2023)
